Measurements from PubChem BioAssay AID463173 (ICCB-Longwood Screening Facility, Harvard Medical School, 2010).
Out of some 52,000 compounds screened, about 1,700 (3.3%) were called active. The sample holds actives, similar compounds and a random draw of the others, so the mix is not that of the screen. Cut-off read from the data, not from the text of the source: active = survival mostly below about 52% (no sharp cut-off); inactive = mostly above about 56%.

tested on: Wild type; test: growth inhibition of S. aureus wild type versus tarO mutant, primary screen, teichoic acid synthesis inhibitors, RN4220, OD600 (AID 463173); conditions: S. aureus RN4220 wild type/DeltatarO growth, OD600, 18 h, stronger effect = lower value, screened at 18.75 µg/mL (by protocol)

Compound | survival
CCOC(=O)C1CCCN(C(=O)c2ccc(-n3ccc4ccccc43)s2)C1 (centres undefined) | -3% (active)
Cc1ccc(C)c(Cn2c(-c3cccs3)nc3ccccc32)c1 | 8% (active)
Cc1ccc(Cl)cc1N1CCN(C(c2ccc(F)cc2)c2nnc(-c3ccccc3)o2)CC1 (centres undefined) | 50% (inactive)
CCOc1cc(CNC(=O)C2COc3ccccc3C2)cc(OCC)c1OCC (centres undefined) | 73% (inactive)
CCc1ccc(-n2nc3ccc(NC(=O)COc4ccc(OC)cc4)cc3n2)cc1 | 95% (inactive)
CCC(=O)C1=C(c2ccc(F)cc2)N(C(=O)CC)n2cnnc2S1 | 133% (inactive)
COc1ccccc1N1CCN(c2ncnc3c2nnn3C)CC1 | 129% (inactive)
COc1ccc(-n2c(SCC(=O)N3CCC(C)CC3)nc3c([nH]c4ccccc43)c2=O)cc1 | 79% (inactive)
Cc1ccccc1Nc1c(-c2ccc(O)cc2)nc2c(C)cccn12 | 68% (inactive)
CCN(CC)CCOC(=O)c1ccc(NC(=O)c2cc3c(s2)-c2ccccc2OC3)cc1 | 5% (active)
Cc1ccc2c(c1)sc1nc(=O)n(-c3cccc(Cl)c3)c(=O)n12 | 70% (inactive)
COc1ccccc1N1CCN(S(=O)(=O)c2ccc(-c3ccno3)cc2OC)CC1 | 82% (inactive)
COc1ccc(NC(=O)CC2C(=O)N(c3ccc(C)cc3)C(=O)N2C2CCCCC2)cc1 (centres undefined) | 74% (inactive)
CCOc1ccccc1CNC(=O)CN1C(=O)c2cccnc2Oc2ccc(C)cc21 | 136% (inactive)
CCSc1nc2ccccc2c(OCc2ccc(Cl)cc2)c1C(=O)OC | 88% (inactive)
Cc1cccc(-c2nc3c4ccccc4nc(NCc4ccccc4Cl)n3n2)c1 | 163% (inactive)
O=C(Nc1ccccc1O)c1cccc(S(=O)(=O)Nc2ccccc2O)c1 | 108% (inactive)
N#CCCSCc1ccc(C(=O)O)o1 | 107% (inactive)
COc1ccc(OC)c(S(=O)(=O)N2CC=C(c3c(C)n(CC(=O)N4CCCC4)c4ccccc34)CC2)c1 | 83% (inactive)
COc1ccc(S(=O)(=O)c2c(Nc3c(C)cccc3C)sc(C(=O)c3ccc4c(c3)OCO4)c2N)cc1 | 74% (inactive)
COc1ccc(Cn2c(SCc3ccc(C(=O)NCc4ccccc4F)cc3)nc3cccnc32)cc1 | 67% (inactive)
COc1ccc(Cn2ccc3nc(C)c(C(=O)Nc4ccc(OC(F)(F)F)cc4)cc3c2=O)cc1 | 90% (inactive)
Cc1ccc(NC(=O)Cn2nc(C)n3cccc3c2=O)c(C)c1 | 95% (inactive)
Cc1cccn2c(=O)c(C(=O)NCCc3ccc(Cl)cc3)cnc12 | 77% (inactive)

Compound | survival
CCOc1cc(CNc2ccc(C(=O)O)cc2)ccc1OCc1ccccc1 | 57% (inactive)
Cc1ccc(Nc2nc3ccccc3c3nncn23)cc1C | 3% (active)
CCOC(=O)CCNC(=O)N1CCN(S(=O)(=O)c2ccc3c(ccn3C)c2)CC1 | 113% (inactive)
Cn1c(=O)c2c(-c3ccc(Cl)cc3)ccnc2n(C)c1=O | 68% (inactive)
COc1ccc(-c2cc(C(F)(F)F)nc(SCC(=O)N(C)Cc3ccccc3)n2)cc1 | -1% (active)
N=c1n(CCN2CCCCC2)c2ccccc2n1CC(O)COc1ccccc1 (centres undefined) | 144% (inactive)
Cc1ccc(C(C)C)c(OCCCn2c(=O)oc3ccccc32)c1 | -2% (active)
Cc1ccccc1CN1C(=O)C(O)(CC(=O)c2cccc(Br)c2)c2ccccc21 (centres undefined) | 10% (active)
CCOC(=O)c1c(Oc2ccc(C(C)=O)cc2)nnc(-c2ccccc2)c1-c1ccccc1 | 92% (inactive)
CC(C)CC(=O)NCC(c1ccc2c(c1)OCO2)N1CCN(c2ccccc2)CC1 (centres undefined) | 77% (inactive)
COc1ccccc1C(=O)Nc1cc(-c2ccc(C)cc2)no1 | 73% (inactive)
CCOc1ccc(CCNC(=O)c2cc3c(s2)-c2c(C)cccc2OC3)cc1 | 90% (inactive)
COc1ccc(NC(=O)c2ccc(NC(=O)CCS(=O)(=O)c3cccs3)cc2)cc1Cl | 81% (inactive)
Cc1cc(C)cc(OCCn2c(CCNC(=O)C3CCCCC3)nc3ccccc32)c1 | 105% (inactive)
O=C(Cn1c(=O)n(Cc2ccc(C(=O)NCc3ccc4c(c3)OCO4)cc2)c(=O)c2ccccc21)Nc1ccc(F)cc1F | 111% (inactive)
COc1cccc(NC(=O)CC2C(=O)OCCN2Cc2ccccc2)c1 (centres undefined) | 161% (inactive)
CCN1CCN(c2ncc3c(n2)CCN(Cc2ccccc2C)C3)CC1 | -3% (active)
NS(=O)(=O)c1ccc(Nc2nc3nonc3nc2Nc2ccc(S(N)(=O)=O)cc2)cc1 | 109% (inactive)
CC(=O)c1ccc(N2CCN(C(=O)CCCn3c(=O)[nH]c4ccsc4c3=O)CC2)cc1 | 66% (inactive)
Cc1c(Cl)cccc1-n1nc(C)c2c(C)cc(=O)n(CC(=O)N3CCCc4ccccc43)c21 | 71% (inactive)
O=S(=O)(Nc1cccc(-c2ccc(N3CCCCC3)nn2)c1)c1cccc(F)c1 | 119% (inactive)
CC1(C)Cc2nc3sc4c(N5CCOCC5)ncnc4c3cc2CO1 | 97% (inactive)
COc1ccc(-c2nc(CCNC(=O)Cc3ccc(F)cc3)cs2)cc1 | 134% (inactive)
Cc1ccc(Sc2c(C)nn(C(=O)COc3ccccc3)c2C)cc1 | 9% (active)

Compound | survival
Cc1ccc(Nc2c3c(nc4nc(-c5cccs5)nn24)CCCC3)cc1F | -3% (active)
COC(=O)c1ccc(NC(=O)c2cc(S(=O)(=O)N3CCOCC3)cn2C)cc1 | 84% (inactive)
Cc1ccc(N(C(=O)c2cccc(C)c2)S(=O)(=O)c2ccc(Cl)cc2)cc1 | 65% (inactive)
Cn1c(-c2ccccc2)nc2cc(N)ccc21 | 105% (inactive)
Cc1[nH]c2ccc(Cl)cc2c(=O)c1CN1CCN(C)CC1 | 109% (inactive)
CC(=O)c1ccc(NC(=O)CC2Nc3cc(C)c(C)cc3NC2=O)cc1 (centres undefined) | 78% (inactive)
O=C(Nc1ccccc1Cl)c1ccc(F)c(S(=O)(=O)NCc2ccc(Cl)c(Cl)c2)c1 | 69% (inactive)
O=C(Nc1ccc(Cl)c(Cl)c1)N1CCC(c2ccccc2)C1 (centres undefined) | 71% (inactive)
COc1ccc(NC(=O)CN2CCCN(Cc3ccc(Cl)cc3)S2(=O)=O)cc1Cl | 67% (inactive)
CCc1ccc(NC(=O)Cn2c(=O)n(Cc3ccco3)c(=O)c3oc4ccccc4c32)cc1 | 87% (inactive)
COc1ccc(-c2cc(-c3ccccc3)nc(SCC(=O)Nc3ccccc3C)c2C#N)cc1 | 70% (inactive)
Cc1nc2nc(SCC(=O)NCCc3ccc(Cl)cc3)nn2c(C)c1Cc1c(F)cccc1Cl | -2% (active)
COc1ccc(C(C)=O)cc1CSc1nc(NCc2ccc(Cl)cc2)c2ccccc2n1 | 0% (active)
CCCCN(CC)CCCNC(=O)c1c(C)oc2ncnc(N3CCOCC3)c12 | 14% (active)
CCOc1ccccc1NC(=O)Cc1coc2c(C)c(C)ccc12 | 114% (inactive)
Cc1ccccc1OCC(O)Cn1c(=N)n(CCN2CCCCC2)c2ccccc21 (centres undefined) | 76% (inactive)
COc1cc(Cl)c(C)cc1NC(=O)CSCc1nc(-c2ccc(OC)c(OC)c2)no1 | 73% (inactive)
CCOc1ccccc1NC(=O)CN1c2ccccc2S(=O)(=O)c2ccccc21 | 10% (active)
CC(=O)N1c2c(cc(Br)cc2S(=O)(=O)N2CCN(c3ccccc3)CC2)CC1C (centres undefined) | 98% (inactive)
CCOC(=O)c1c(Nc2ccc(F)cc2)nnc(-c2ccccc2)c1-c1ccccc1 | 1% (active)
COc1cc(Nc2nc(SCc3ccccc3Cl)nc3ccccc23)cc(OC)c1 | 95% (inactive)
O=C(NCCCN1CCN(c2ccccc2)CC1)c1cc2c(s1)-c1ccccc1OC2 | 69% (inactive)
COc1cccc(/C=N/n2c(N)nc3ccccc32)c1OC | 103% (inactive)
Cc1ccc(CSc2nc3ccncc3n2Cc2nc(-c3ccc(Cl)cc3)oc2C)cc1 | 68% (inactive)

Compound | survival
CCOc1ccc(CCNC(=O)c2nn(-c3ccc(OC)c(Cl)c3)c(=O)c3c2c2ccccc2n3C)cc1OCC | 88% (inactive)
COc1ccc(CNC(=O)C2CCN(S(=O)(=O)c3c(C)noc3/C=C/c3ccccc3F)CC2)cc1 | 94% (inactive)
Cc1cc(C)cc(NC(=O)C2CCN(S(=O)(=O)c3cn(C)cn3)CC2)c1 | 73% (inactive)
CCOc1ccc(N(CC)C(=O)c2cc3c(s2)-c2ccccc2OC3)cc1 | 88% (inactive)
Cc1ccc(CS(=O)(=O)c2ncc(Cl)c(C(=O)Nc3nc4ccc(F)cc4s3)n2)cc1 | 20% (inactive)
CCOc1ccc(N(C)S(=O)(=O)c2ccc3c(c2)CCCN3C(C)=O)cc1 | 75% (inactive)
Nc1nn(-c2ccccc2)nc1C(=O)OCc1ccc(Cl)cc1 | 59% (inactive)
Cc1ccc(Cn2c(CCNC(=O)C(C)C)nc3ccccc32)cc1 | 81% (inactive)
Cc1cc(Cl)ccc1NC(=O)CCn1nc(C)c2c(C)n(-c3ccccc3)nc2c1=O | 68% (inactive)
CCCN1CCN(CCCNC(=O)c2ccc3c(c2)sc2nc(-c4ccc(C)cc4)cn23)CC1 | 20% (inactive)
CCCCN(CC)CCNC(=O)c1cc2c(-c3ccc(Cl)cc3)nn(C)c2s1 | 5% (active)
CCn1cc(C(=O)NCCc2ccccc2)c(=O)c2cc(S(=O)(=O)N3CCOCC3)ccc21 | 85% (inactive)
Cc1nc2cc(C(=O)NCCC3=CCCCC3)ccc2n1-c1ccc(Br)cc1 | 75% (inactive)
COC(=O)c1cc2oc3ccccc3c2n1Cc1cccc(C)c1 | 3% (active)
Cc1cccc(-c2nc(Cn3c(=O)cc(-c4ccccc4)c4c(C)nn(C)c43)c(C)o2)c1 | -6% (active)
CCOc1ccc(OC(=O)c2c(-c3ccccc3Cl)noc2C)cc1 | 59% (inactive)
CC(=O)c1ccc(S(=O)(=O)N2CCn3cccc3C2c2ccc(F)c(F)c2)cc1 (centres undefined) | 68% (inactive)
Cc1cc2c(cc1NS(=O)(=O)c1ccc(Br)cc1)n(C)c(=O)c(=O)n2C | 129% (inactive)
Cc1ccc(S(=O)(=O)c2c(O)cc(C)c(NS(=O)(=O)c3ccc(Br)cc3)c2C)cc1 | -1% (active)
Cc1cc(=O)c2c(o1)CC(C)(C)CC2=O | 110% (inactive)
Cc1ccc(C)c(NC(=O)N2CCN(C(=O)c3nsc4ccccc34)CC2)c1 | 69% (inactive)
Cc1ccc(Nc2c(-c3ccc(C)cc3)nc3c(C)cccn23)cc1 | -1% (active)
